The source of these data is PubChem BioAssay AID463173 (ICCB-Longwood Screening Facility, Harvard Medical School, 2010).

About 4,300 (8.3%) of roughly 52,000 compounds were called active. This excerpt belongs to a sample that is enriched for actives. A number with no mark means an inactive call. Rule as the data show it: active = survival mostly below about 52% (no sharp cut-off); inactive = mostly above about 56%.

This test deals with DeltatarO mutant. Description: growth inhibition of S. aureus wild type versus tarO mutant, primary screen, teichoic acid synthesis inhibitors, RN4220, OD600 (AID 463173). To be noted: OD600, 18 h, stronger effect = lower value, screened at 18.75 µg/mL (by protocol).
Take `COc1ccc(-c2cc(C(=O)NCCc3ccc(Cl)cc3)[nH]n2)cc1`: the survival was 72%. Consider `O=c1cc(-c2ccccc2)n2c(SCc3cccc([N+](=O)[O-])c3)nnc2[nH]1`, for which the survival was 69%. In the case of `CC(C)NC(=O)CSc1nc2ccccc2c(=O)n1Cc1ccc(C(=O)NC(C)C)cc1`, the survival was 105%.

Consider `O=C(NC1CCN(CC(=O)N2CCOCC2)CC1)C1CCCCC1`, for which the survival was 95%. Turning to `CCCCOc1ccc(C(=O)N2CCN(CCc3ccccn3)CC2)cc1`, the survival is 51%. As for `Cc1ccc(NC(=O)c2c(NC(=O)c3ccc(F)cc3)sc3c2CCCC3)cc1C`, the survival is 67%. Under `Cc1cc(C)cc(NC(=O)CCCn2nc(C)c3c(C)n(-c4ccccc4)nc3c2=O)c1` stands 80%; under `O=C1CC(c2nc(-c3ccccc3)no2)CN1c1ccccc1` (centres undefined), 25% (active). Under `CCOc1cccc(C2c3[nH]c4ccccc4c3CCN2C(=O)CSc2ccccc2)c1` (centres undefined) stands 71%. Under `COc1cc(-c2nc3sccn3c2Nc2cccc(C)c2)ccc1O` stands 54%; under `COc1ccc(-c2noc(C3CC(=O)N(c4ccccc4)C3)n2)c(OC)c1` (centres undefined), 101%. For `CC(C)c1ccc(NC(=O)Cn2c(=O)n(CCc3ccccc3)c(=O)c3ccccc32)cc1`, the survival was 82%. Under `CC(=O)Nc1ccc(NC(=O)c2cc3c(=O)n(Cc4cccnc4)ccc3nc2C)cc1` stands 57%. Under `Fc1ccc(C(c2nnc(-c3ccccc3)o2)N2CCN(c3ccccc3)CC2)c(Cl)c1` (centres undefined) stands 84%; under `COC(=O)c1ccc(Cl)cc1NC(=O)NC(C)c1c(-n2cccc2)sc(C)c1C` (centres undefined), 19% (active). As for `COc1ccc2c(C)cc(SCC(=O)Nc3nsc(-c4ccc(C(C)(C)C)cc4)n3)nc2c1`, the survival is 56%. With `COc1cccc(C(c2sc3nc(-c4ccco4)nn3c2O)N2CCN(C)CC2)c1` (centres undefined) the figure was 88%; with `CCOc1ccccc1NC(=O)C(=O)NCCc1sc(-c2cccc(F)c2)nc1C`, 90%. Under `Cc1ccc(C)c(NC(=O)CSc2nc(=O)n(CCN(C)C)c3c2CCC3)c1` stands 79%; under `Cc1ncc(CO)c2c1Oc1nc(-c3ccccc3)nc(SCC(=O)N3CCCCC3)c1C2`, 85%; under `Nc1nnc2c(n1)[nH]c1ccccc12`, 81%. Under `COc1ccc(CCNc2ncnc3c2cnn3-c2ccc(C)cc2)cc1` stands 81%. For the compound `N#Cc1ccccc1Cn1c(=O)n(-c2ccc(F)c(Cl)c2)c(=O)c2sccc21`, the survival was 112%. Under `CCc1cc(=O)oc2c(C)c3c(cc12)CN(CCc1ccccc1OC)CO3` stands 51%; under `CCOC(=O)c1noc2ncnc(Nc3cccc(C(F)(F)F)c3)c12`, 92%. As to `COCCc1nn2c(=O)cc(COC(=O)COc3ccccc3C)nc2s1`, the survival is 73%. With `O=C(NCCc1ccncc1)Nc1c[nH]c2ccccc2c1=O` the figure was 89%; with `CC1CCCCN1CCCNC(=O)c1sc2ncccc2c1-n1cccc1` (centres undefined), 25% (active); with `Cc1cccc(CNC(=O)c2ccc3oc(=O)n(Cc4ccccc4)c3c2)c1`, 76%. As for `Cc1ccc(S(=O)(=O)NCC(c2ccc(N(C)C)cc2)N2CCOCC2)cc1` (centres undefined), the survival was 57%. Under `COCCN(C(=O)c1ccccc1)c1nnc(-c2ccncc2)s1` stands 94%; under `O=S(=O)(c1ccc(Cl)cc1)c1nc(-c2cccs2)oc1SCc1ccc(F)cc1`, 67%. In the case of `CCCc1cnc2c(c1SCc1ccc(C(F)(F)F)cc1)c(=O)n(C)c(=O)n2C`, the survival is 54%. Under `CCc1ccc(CN(Cc2ccco2)C(=O)c2ccc(C)cc2)cc1` stands 41% (active); under `CCN(C(=O)CCc1nc(-c2ccc(C)cc2)no1)c1cccc(Cl)c1`, -5% (active). For `Cc1[nH]n(-c2ccccc2)c(=O)c1/C=N/NC(=O)c1ccccc1`, the survival was 50%. Under `Cn1nc(-c2ccccc2F)c2cc(C(=O)NCc3ccc(Cl)cc3)sc21` stands 87%; under `COc1ccc(CCNC(=O)Cn2ncc3c(=O)oc4ccccc4c32)c(OC)c1`, 89%; under `Cc1cccc(CC(=O)N2CC(=O)Nc3ccc(F)cc3C2c2ccccc2)c1` (centres undefined), 53% (active). Turning to `C=CCn1c(C(C)NC(=O)c2ccccc2Cl)n[nH]c1=S` (centres undefined), the survival is 76%. Take `CCOC(=O)c1cccc2c1N[C@@H](c1ccc(F)cc1)[C@H]1CC=C[C@@H]21`: the survival was 4% (active).

Turning to `COc1ccc(NC(=O)CSc2nc3ccccc3n2CC(=O)N(C)c2ccc(F)cc2)cc1`, the survival is 87%. With `Cc1ccc(NC(=O)c2ccc3c(O)c(S(=O)(=O)c4ccccc4)c(=O)[nH]c3c2)cc1Cl` the figure was 78%; with `CCOc1cc(C2C(C(=O)Nc3ccccc3)=C(C)Nc3ncnn32)cc(Br)c1O` (centres undefined), 102%; with `COc1ccccc1CNC(=O)c1cn(C)c2ccc(S(=O)(=O)N3CCC(C)CC3)cc2c1=O`, 92%. Take `COc1ccc(-c2noc(CSc3nnc(C)n3-c3ccc(OC)cc3)n2)cc1`: the survival was 77%. For the compound `COc1ccc(-c2nc3sc(CCNC(=O)c4cc(OC)c(OC)c(OC)c4)c(C)n3n2)cc1`, the survival is 83%.

Regarding `Cc1ccccc1S(=O)(=O)Cc1ccc(C(=O)N2CCN(c3cccc(Cl)c3)CC2)o1`, the survival is 54% (active).

In the case of `O=C(CSc1nc(-c2ccccc2)no1)N1CCCCC1`, the survival was 39% (active). Under `COCCN1C(=O)c2oc3ccc(C)cc3c(=O)c2C12C(=O)N(C)c1ccccc12` (centres undefined) stands 45% (active); under `CCOC(=O)N1CCC(NC(=O)c2ccc3c(c2)N(Cc2ccccc2)C(=O)c2ccccc2S3=O)CC1` (centres undefined), 57%. For `CC1CN(C(=O)CCC(=O)NCc2cccs2)c2cc(Cl)ccc2O1` (centres undefined), the survival is 84%.

Turning to `CCCCN1CCc2nc(Nc3ccc(OC)cc3OC)ncc2C1`, the survival is 77%.

In the case of `COc1cc(C(=O)n2nc(-c3ccco3)nc2NCc2ccc(Cl)cc2)cc(OC)c1OC`, the survival is 82%.

Take `Cc1ccc(C(=O)c2oc3ccccc3c2NC(=O)c2cc(-c3ccc(Cl)cc3)on2)cc1`: the survival is 87%. In the case of `CCCCOc1cccc(C(=O)Nc2cc(NC(=O)c3ccco3)ccc2OC)c1`, the survival is 23% (active). Under `CCCCC(Sc1nc2cc3c(cc2c(=O)n1CCCC(=O)NCc1ccc2c(c1)OCO2)OCO3)C(=O)OCC` (centres undefined) stands 82%; under `COc1ccc(CN(Cc2ccco2)c2cnc(S(C)(=O)=O)nc2C(=O)Nc2ccc(C)cc2C)cc1`, 48%. With `COc1ccc(NC(=O)CSc2nnc3scc(-c4ccc(Cl)cc4)n23)cc1`, the survival was 95%.
